IEC-6 cytotox: kills IEC-6 intestinal cells in KLF5 counter-screen; IEC-6 cytotoxicity, luminescence viability; inhibition, % at 5 µM; 0.78% of 290,000 active; AID 1825; in the data active = inhibition above about 22%;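 also: 0% = plate median of test compound wells and 100% = cytotoxic reference compound wells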
Ba/F3 V617F tox: reduce viability of Ba/F3 cells dependent on JAK2V617F. AID 1446. 1.1% of 220,000 active. Ba/F3 EpoR-JAK2V617F viability, ATP luminescence. inhibition, % at 5.6 µM;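 active = inhibition above the campaign mean plus 3 SD over all tested compounds, cut at about 24% in these data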;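 also: cytokine-independent growth of Ba/F3 cells driven by EpoR plus mutant JAK2; 0% = DMSO-treated cells and 100% = JAK inhibitor I control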
BaF3 tox: reduces parental Ba/F3 cell viability, JAK2V617F counter-screen. CellTiter-Glo ATP luminescence. inhibition, % at 5.6 µM. 1.1% of 220,000 active. AID 1486;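 active = inhibition above a per-campaign cutoff, the mean inhibition of all tested compounds plus 3 SD, cut at about 27% in these data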;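 also: 0% = DMSO wells and 100% = JAK Inhibitor I control wells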
GPR7 antagonist: blocks human GPR7 receptor signaling. P48145. GPR7-expressing cells, fluorescence antagonist assay. inhibition, % at 4.4 µM. 1.1% of 290,000 active; in the data active = inhibition above about 16%, passing the limit was not always enough;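 also: cells stimulated with the agonist NPW; 0% = agonist with vehicle and 100% = vehicle without agonist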
Target sequence (P48145 whole entry, looked up): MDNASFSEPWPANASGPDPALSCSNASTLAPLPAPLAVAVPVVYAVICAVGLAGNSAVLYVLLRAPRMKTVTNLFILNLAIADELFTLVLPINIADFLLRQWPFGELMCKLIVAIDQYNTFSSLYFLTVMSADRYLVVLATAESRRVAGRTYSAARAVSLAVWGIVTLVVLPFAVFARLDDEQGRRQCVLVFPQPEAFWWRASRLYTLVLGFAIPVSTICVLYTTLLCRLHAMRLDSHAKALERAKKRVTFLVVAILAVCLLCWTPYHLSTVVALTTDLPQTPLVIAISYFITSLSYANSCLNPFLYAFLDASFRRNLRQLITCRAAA
KLF5 inh: inhibitors of KLF5 expression; DLD-1 KLF5 promoter-luciferase reporter, luminescence; 0.23% of 290,000 active; inhibition, % at 5 µM;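 active = inhibition above a per-plate limit of that plate's mean compound inhibition plus 3 SD, cut at about 60% in these data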;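 also: 0% = DMSO wells and 100% = LY294002 at 200 µM; higher means less KLF5 promoter-driven luciferase light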
FID counter: fluorescent intercalator displacement, NS3 helicase counter-screen; DNA fluorescent intercalator displacement, fluorescence; inhibition, % at 7.9 µM; 0.17% of 290,000 active; AID 1845; in the data active = inhibition above about 37%;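 also: 0% = vehicle and 100% = reference compound; higher means more ethidium bromide displaced from hairpin DNA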
Active calls of the source: *; x = no result shown. Shown are actives, neighbours in structure and some others; about 2.6% of the full set was active somewhere.

SMILES	IEC-6 cytotox	Ba/F3 V617F tox	BaF3 tox	GPR7 antagonist	KLF5 inh	FID counter
O=c1c(Cl)c(NCCCO)cnn1-c1nc2ccccc2[nH]1	2	34*	63*	-5	-112	-6
Oc1ccccc1N=Nc1nc(-c2ccccc2)c(-c2ccccc2)[nH]1	0	98*	97*	1	50	-4
O=C(O)CSCC(=O)Nc1ccc(S(=O)(=O)N2CCCCC2)cc1	-5	-4	-2	-11	-17	-1
CCCCC(=O)Nc1ccc(C(=O)c2ccccc2)cc1	15	6	4	20*	-55	-12
O=C(Cc1ncc(C(F)(F)F)cc1Cl)N1CCN(c2cccc(Cl)c2)CC1	3	0	-1	-3	15	-31
CCOC(=O)c1c(NC(=O)C[n+]2ccc(N(C)C)cc2)sc(C)c1C	8	29*	35*	-11	-7	11
COc1ccc(CCNC(=O)c2cc3c(=O)n4ccccc4nc3n(CCCN3CCOCC3)c2=N)cc1OC	6	x	x	-1	18	46*
O=c1[nH]cnc2c1ncn2[C@@H]1O[C@H](CO)[C@@H](O)[C@H]1O	-4	-3	0	3	-4	0
OC1(c2ccc(Cl)cc2)CCN(Cc2cn[nH]c2-c2ccccc2)CC1	14	13	-1	5	-6	5
CCOc1ccc(NS(=O)(=O)c2cc(NC(=O)c3ccc(C)cc3)ccc2Cl)cc1	56*	80*	70*	18	48	-8
COc1cc(/C=N/NC(=O)Nc2cccc3nsnc23)cc(OC)c1OC	0	-3	-1	3	-15	1
CCn1c(SC)nnc1-c1sc2cc(Cl)ccc2c1Cl	0	2	40*	-4	-33	-33
Cc1ccc(NC(=O)Nc2cnccn2)cc1	-3	x	x	-2	-96	-4
COc1ccc2[nH]c(C)c(C(=O)CN3CCN(C/C=C/c4ccccc4)CC3)c2c1	4	1	2	11	-21	39*
Cc1cccc(NC(=O)c2cc3ccccc3o2)c1	0	3	8	18*	-148	-8
O=C(NCc1cccnc1)/C(=C\c1ccc(-c2ccc(Br)cc2)o1)S(=O)(=O)c1ccccc1	3	7	2	23*	3	-21
Cc1cccc(C)c1OCC(=O)Nn1c(COc2ccccc2)nc2ccccc2c1=O	3	0	6	10	-22	-25
CSc1nc2ccccc2n1Cc1c(Cl)cccc1Cl	-3	20	30*	14	-34	-18
CCOc1cc(C)c(S(=O)(=O)Nc2ccc3cn[nH]c3c2)cc1C	10	5	40*	-6	5	-7
Cc1ccc2c(C)nc(NC3=NCN(C(C)C)CN3)nc2c1	0	10	31*	7	-31	0
c1ccc(-c2c[nH]c3[n+]2CCCCC3)cc1	0	3	6	-3	-21	4
CCOC(=O)Cn1c(=N)n(CCOc2cccc(C)c2)c2ccccc21	-5	-2	-3	21	-28	14
CCCCNC(=O)C(=O)NCCCn1ccnc1	0	-1	1	-7	3	2
Cn1c(SCC(=O)Nc2ccc3c(c2)n(C)c(=O)n3C)nnc1-c1ccncc1	-2	x	x	-6	-14	-12
CNC(=O)c1ccc(N(Cc2ccccc2C)S(C)(=O)=O)cc1	4	-4	1	-8	5	-3
SMILES	IEC-6 cytotox	Ba/F3 V617F tox	BaF3 tox	GPR7 antagonist	KLF5 inh	FID counter
COc1ccc(C(=O)Nc2cc(OC)cc(OC)c2)cc1	9	4	69*	2	-84	-8
CC(C)c1onc(C(=O)NC2CCCCC2)c1[N+](=O)[O-]	1	1	1	18*	5	-6
COc1ccc(-n2c(-c3ccc(Br)cc3)c[n+]3c2CCC3)cc1	-1	81*	66*	21	-1	8
CC(NCC(O)COc1ccc(Br)cc1)c1ccccc1 (configuration not stated)	6	x	x	9	-30	15
COc1ccc(N2C(=O)C(Cl)=C(N(CCO)Cc3ccccc3)C2=O)cc1	-14	-1	5	0	-17	-14
Cc1cc(C(=O)COC(=O)CCc2nc3ccccc3c(=O)[nH]2)c(C)n1CC1CCCO1 (configuration not stated)	-4	-1	-7	-13	-13	-36
COc1cccc(C(=O)Oc2c(Br)cc(Br)cc2/C=N/NC(=O)c2cc(C)[nH]n2)c1	41*	5	8	-11	51	3
CC(=O)Nc1ccc2[nH]c3ccccc3c2c1	3	0	3	-15	-6	1
C=CCN(C(=O)CN1CCOCC1)c1nc(C)c(-c2ccccc2)s1	-12	6	27*	-6	-27	-16
CCOC(=O)c1ccc2ncc(C(=O)OCC)c(NCCCN3CCOCC3)c2c1	5	4	8	-5	-18	19
O=C(COC(=O)c1ccccc1C(=O)c1ccc(Cl)c([N+](=O)[O-])c1)NC1CCCCCC1	-3	-2	2	30*	-1	-7
O=C1c2ccccc2-c2onc3ccc(NCCCn4ccnc4)c1c23	12	10	12	-6	3	69*
CC(=O)N1CCN(C2c3cccc4cccc(c34)C2NS(=O)(=O)c2ccccc2)CC1 (configuration not stated)	3	2	0	6	-24	-29
C/C(=N/NC(=O)c1ccco1)c1cccc(NC(=O)c2ccc(C)s2)c1	5	1	6	20*	-127	-13
CCOc1ccc(S(=O)(=O)n2cnc3cc(C)c(C)cc32)cc1	8	40*	50*	8	-26	-20
CCOC(=O)CN1C(=O)C(=O)N(Cc2cccc(C)c2)C1=O	1	x	x	-3	-14	-11
O=C(Nc1cccc(F)c1)Nc1ccc(Cl)cn1	-8	x	x	-14	-90	-3
Cc1cc(C)cc(NC(=O)[C@H](Cc2c[nH]c3ccccc23)NC(=O)[C@@H]2Cc3ccccc3CN2)c1	-3	x	x	19	-23	40*
CC(=O)c1ccc(N2CCN(C(=S)Nc3cccc(F)c3)CC2)cc1	-3	41*	30*	0	-16	-11
COc1ccc2sc(NC(=O)NC(=O)c3c(Cl)cccc3Cl)nc2c1	1	-2	-3	20*	-29	-8
COc1ccc(NS(=O)(=O)c2ccc(N3CCOCC3)c(NC(=O)c3ccc(OC)cc3)c2)cc1	6	41*	42*	-9	-20	-26
CC1=CC(C)C(C[N+]2(C)CCCCC2)C(C)C1 (configuration not stated)	-5	39*	61*	-3	-8	4
Cc1ccccc1NC(=O)/C=C/c1ccc([N+](=O)[O-])s1	14	80*	55*	-1	2	4
C#CC[N+](CC)(CC)CC#Cc1ccccc1	1	59*	62*	6	7	6
CC(C)n1c(NCCO)nc2ccccc21	6	1	-2	-6	-5	0

Screens: PubChem BioAssay, The Scripps Research Institute Molecular Screening Center
